Each structure is given as a SMILES string. Activity calls are given as the source filed them. The calls were made as follows: active = hit-call score of the fitted dose curve at least 0.9, where 1 is the maximum; inactive = score below 0.9.

This assay can be described thus: APR_HepG2_CellCycleArrest_72hr: Apredica 72-hour HepG2 Assay for Cell Cycle Arrest (AID 2282914). Particulars: high-content imaging, actives raise or lower the signal. How it is done:
APR_HepG2_72hr is a cell-based, multiplexed-readout assay that uses HepG2, a human liver cell line, with measurements taken at 72 hours after chemical dosing in a 384-well plate.APR_HepG2_CellCycleArrest_72hr is one of 10 assay component(s) measured or calculated from the APR_HepG2_72hr assay. It is designed to make measurements of cell phenotype, a form of morphology reporter, as detected with fluorescence intensity signals by HCS Fluorescent Imaging technology.Data from the assay component APR_HepG2_CellCycleArrest_72hr was analyzed into 1 assay endpoint. This assay endpoint, APR_HepG2_CellCycleArrest_72hr, was analyzed with bidirectional fitting relative to DMSO as the negative control and baseline of activity. Using a type of morphology reporter, measures of all nuclear dna for gain or loss-of-signal activity can be used to understand the signaling at the pathway-level as they relate to the gene . Furthermore, this assay endpoint can be referred to as a primary readout, because this assay has produced multiple assay endpoints where this one serves a signaling function. To generalize the intended target to other relatable targets, this assay endpoint is annotated to the cell cycle intended target family, where the subfamily is arrest.
Cells were treated with dimethyl sulfoxide (DMSO) as a solvent control at a final concentration of 0.5% v/v or with compounds in DMSO with a resulting final DMSO concentration of 0.5% v/v. Compound treatment was done at concentrations of 0.39, 0.78, 1.56, 3.12, 6.24, 12.5, 25, 50, 100, and 200 uM in duplicate on each plate. Cells were treated with compounds for 1, 24, or 72 hr. Carbonyl […] m-chloro-phenylhydrazone (CCCP) and taxol were used as positive controls for mitochondrial function and cytoskeletal stability, respectively; DMSO served as the negative control for this experiment. Cells were fixed by the direct addition of 50 uL formaldehyde in Hank's Balanced Salt Solution (HBSS) to a final concentration of 3.7%. After incubation in the fixation medium for 30 min at room temperature (293-298 K), cells were rinsed twice with HBSS and treated with cell permeabilization buffer (16 uL of 0.5% Triton X-100) for 10 min at room temperature (293-298 K) before labeling. For mitochondrial membrane potential and mitochondrial measurements, pre-fixed cells were incubated with 50 uL of MitoTracker Red CMXRos (Invitrogen) at a concentration of 250 nM for 30 min before fixation. In the remaining cases, post-fixed cells were labeled by incubation with a multiplexed mixture of primary antibodies in HBSS for 60 min at room temperature (293-298 K) to detect immunoreactivity of c-Jun (1:500), phospho-histone H3 (1:100), phospho-histone H2A.x (1:200), p53 (1:400), alpha-tubulin (1:200) and Hoechst 33342 (2 ug/mL). Cells were labeled for multiplexed imaging on two separate plates: a) Hoechst 33342, MitoTracker Red, phospho-histone H3, and alpha-tubulin, and b) Hoechst 33342, phospho-histone H2A.x, and c-Jun. A final rinse with HBSS (50 uL) was performed before analysis. The primary and secondary antibodies for the proteins were phospho-histone H3 (rabbit anti-phospho-histone H3 and FITC-donkey anti-rabbit IgG), phospho-histone H2A.x (mouse anti-phospho-histone H2A.x and FITC-donkey anti-mouse IgG), c-Jun (rabbit anti-phospho-c-Jun and Cy3-donkey anti-rabbit IgG), p53 (sheep anti-p53 and Cy5-donkey anti-sheep IgG), alpha-tubulin (mouse anti-alpha-tubulin and Cy5-donkey anti-mouse IgG). These antibodies are available as the CellCiphr HepG2 assay kit (Millipore).Digital images of each well were captured using a Cellomics ArrayScan VTI (Thermo Scientific Cellomics) (0.8 NA objective, 0.63x optical coupler, and XF-93 filter set) at 20x magnification. The images were acquired using the autofocus feature of the ArrayScan instrument, which entails the following steps. First, the camera focuses on channel 1 (Hoechst 33342), where nuclei are identified. Second, a Z offset of 1 um is used for capturing mitochondria (MitoTracker Red). […]
Consider `N#Cc1ccc(N(CC(N)=O)CC(F)(F)F)cc1C(F)(F)F`, for which the result was inactive.
Turning to `C=CC(N)=O`, the outcome was inactive.
`O=C(N[C@H]1CN2CCC1CC2)c1cc2ccoc2cn1`: the compound was classed as inactive.
Regarding `COS(=O)(=O)OC`, the outcome was inactive.
Usually AC50 stands for the midpoint of the concentration-response curve, whichever way the signal moves. `ClC1=C(Cl)[C@]2(Cl)[C@@H]3[C@@H](Cl)[C@H]4O[C@H]4[C@@H]3C1(Cl)C2(Cl)Cl`: the AC50 is 86.3 µM (active).
On to `Oc1c(Cl)c(Cl)c(Cl)c(Cl)c1Cl`, for which the AC50 is 60.8 µM (active).
In the case of `c1cc2ccc3cccc4ccc(c1)c2c34`, the compound was classed as inactive.
On to `CCCCCCOC(=O)c1ccccc1C(=O)OCCCCCC`, for which the AC50 is 109 µM (active).
Regarding `CCCCCCCCOC(=O)c1ccccc1C(=O)OCCCCCCCC`, the call was inactive.
Take `CCCCCCCCCc1ccc(O)cc1`: the compound was called inactive.
For `O=S(=O)(O)C(F)(F)C(F)(F)C(F)(F)C(F)(F)C(F)(F)C(F)(F)F`, the call was inactive.
Consider `O=NN(c1ccccc1)c1ccccc1`, for which the call was inactive.
For the compound `Nc1ccc(-c2ccc(N)cc2)cc1`, the result was inactive.
Same read-out and setting: then `CC(C)(c1ccccc1)c1ccc(O)cc1`, with “inactive”; and `CN(C)CCO`, with “inactive”.
The same measure, in the same setting: as for `C1CC2OC2CC1C1CO1` (stereo not given), the entry is “inactive”; as for `Oc1ccc(C(c2ccc(O)cc2)(C(F)(F)F)C(F)(F)F)cc1`, “inactive”.
As to `Cc1ccccc1CO[C@@H]1C[C@@]2(C(C)C)CC[C@]1(C)O2`, the outcome was inactive.
Turning to `Cc1cc(-c2ccc(N)c(C)c2)ccc1N`, the AC50 is 66.7 µM (active).
`CCOCCOC(C)=O`: the call was inactive.
As to `O=C(O)C(F)(F)C(F)(F)C(F)(F)C(F)(F)C(F)(F)F`, the result was inactive.
Turning to `Cc1ccccc1[N+](=O)[O-]`, the outcome was inactive.
Take `Cc1cccc([N+](=O)[O-])c1`: the compound was classed as inactive.
As for `Cc1cc2c3c(c1)C(c1ccccc1)=N[C@@H](NC(=O)c1ccncc1)C(=O)N3CC2`, the outcome was inactive.
On the same count and under the same terms, as for `COc1ccc(O)c(C(C)(C)C)c1`, the entry is “inactive”.
On to `CC1=C2C[C@H]3[C@@H](CC=C4C[C@@H](O)CC[C@@]43C)[C@@H]2CC[C@]12O[C@@H]1C[C@H](C)CN[C@H]1[C@H]2C`, for which the call was inactive.
As for `Cc1cccc(C)c1N`, the result was inactive.
For the compound `CC(C)(O)C(=O)Nc1ccc([N+](=O)[O-])c(C(F)(F)F)c1`, the compound was classed as inactive.
`O=C(O)C(F)(F)C(F)(F)C(F)(F)C(F)(F)C(F)(F)C(F)(F)C(F)(F)C(F)(F)C(F)(F)F`: the AC50 is 66.8 µM (active).
Consider `c1ccc(-c2ccccc2)cc1`, for which the compound was called inactive.
Take `Clc1ccc(Cl)cc1`: the compound was called inactive.
`CCCN(CCC)N=O`: the call was inactive.
For `Clc1ccc(C(c2ccccc2Cl)C(Cl)(Cl)Cl)cc1` (stereo not given), the AC50 was 24.6 µM (active).
As to `CC(C)C(=O)OCC(C)(C)C(OC(=O)C(C)C)C(C)C` (stereo not given), the compound was classed as inactive.
Turning to `CCSC(=O)N(CC)C1CCCCC1`, the compound was called inactive.
For `ClC(Cl)=C(c1ccc(Cl)cc1)c1ccc(Cl)cc1`, the AC50 is 17 µM (active).
In the case of `O=C(NC(=O)c1cc(F)c(F)cc1Cl)Nc1cc(F)ccc1N1CCC(C(=O)O)CC1`, the compound was called inactive.
Same read-out and setting: then `O=S(=O)(O)C(F)(F)C(F)(F)C(F)(F)C(F)(F)F`, with “inactive”.
Regarding `CCC(C)c1cc([N+](=O)[O-])cc([N+](=O)[O-])c1O` (stereo not given), the AC50 is 75.8 µM (active).
As to `CC(c1ccc(O)cc1)(c1ccc(O)cc1)c1ccc(O)cc1`, the compound was called inactive.

These data come from PubChem BioAssay (EPA / NIEHS).
